Results on 14 molecules are retold here after PubChem BioAssay (NCI).

Compounds without any hit were thinned out: in the full panel of roughly 83,000, 20% have a hit.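 96-well plates, one dose, 48 hours. Percent growth reported; active if below 10.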 Values without a mark were called inactive. Active and inactive are the calls of the source.

Among the test systems are HCT-15 colon; HT29 colon; SNB-75 CNS; SNB-19 CNS; U251 CNS; PC-3 prostate; SK-MEL-5 melanoma; UACC-62 melanoma; SK-MEL-28 melanoma.
Assay in all cases: NCI-60 one-dose screen, 48 h (100 = growth as untreated, 0 = no growth, -100 = all killed)
What all share (conditions): 10 µM unless noted

Turning to `C#CCN=C[C@]12CC[C@@H](C(=C)C)[C@@H]1[C@H]1CC[C@@H]3[C@@]4(C)CCC(=O)C(C)(C)[C@@H]4CC[C@@]3(C)[C@]1(C)CC2`, the growth is 53.2% with HCT-15 colon; 55.7% in the assay on HT29 colon; 120% with SNB-75 CNS; 79% in the assay on SNB-19 CNS; 62.1% in the assay with U251 CNS; 24.5% in the assay with PC-3 prostate. Moreover, the figures for the growth in the assay on SK-MEL-5 melanoma, in the assay with UACC-62 melanoma and with SK-MEL-28 melanoma were 25.3%, 37.7% and 81.6%, respectively.
On to `COc1ccc(OCC(CO)N2CCN(c3ccccc3)CC2)cc1` (stereo unspecified), for which the growth was 102% in the assay on HCT-15 colon; 98.2% in the assay on HT29 colon; 97.4% in the assay with SNB-75 CNS; 96.6% in the assay with SNB-19 CNS; 97.3% with U251 CNS; 84.6% in the assay on PC-3 prostate. Also, the growth with SK-MEL-5 melanoma was 104%; in the assay on UACC-62 melanoma, 97.2%; in the assay on SK-MEL-28 melanoma, 103%.
With `O=C1OC(c2ccc(Cl)c(Cl)c2)=C/C1=C/c1cccc([N+](=O)[O-])c1`, the growth was 99.1% in the assay with HCT-15 colon; 93.7% in the assay with HT29 colon; 92.9% in the assay on SNB-75 CNS; 94.9% in the assay on SNB-19 CNS; 99.2% in the assay with U251 CNS; 97.9% with PC-3 prostate. Moreover, the growth in the assay on SK-MEL-5 melanoma was 102%; in the assay on UACC-62 melanoma it was 88.7%; in the assay on SK-MEL-28 melanoma, 105%.
Consider `CCCCn1c(-c2ccc(O)cc2)cn2c3c(=O)[nH]c(=O)n(C)c3nc12`, for which the growth in the assay on HCT-15 colon is 54.2%; in the assay with HT29 colon, 77.6%; in the assay with SNB-75 CNS, 53.2%; in the assay with SNB-19 CNS it was 82.5%; with U251 CNS it was 66.7%; with PC-3 prostate it was 68.9%. For the same molecule, the figures for the growth in the assay on SK-MEL-5 melanoma, in the assay with UACC-62 melanoma and with SK-MEL-28 melanoma were 51.9%, 51.2% and 74.7%, respectively.
Consider `COC(=O)[C@]12CC[C@@H](C(C)=O)[C@@H]1[C@H]1CC[C@@H]3[C@@]4(C)C/C(=C/c5cccnc5)C(=O)C(C)(C)[C@@H]4CC[C@@]3(C)[C@]1(C)CC2`, for which the growth in the assay with HCT-15 colon was 23.2%; in the assay with HT29 colon, 16.5%; in the assay with SNB-75 CNS, 110%; with SNB-19 CNS, 67.7%; with U251 CNS, 56.6%; in the assay on PC-3 prostate, 24.4%. Moreover, the growth in the assay with SK-MEL-5 melanoma was 39.8%; in the assay with UACC-62 melanoma it was 34.5%; with SK-MEL-28 melanoma, 31.5%.
For `O=c1c(CNc2ccc(S(=O)(=O)Nc3ncccn3)cc2)coc2ccccc12`, the growth in the assay on HCT-15 colon is 84.5%; in the assay on HT29 colon it was 110%; in the assay with SNB-75 CNS, 79.4%; with SNB-19 CNS, 94.2%; in the assay on U251 CNS, 93.3%; in the assay on PC-3 prostate, 92.2%. In addition, the growth in the assay with SK-MEL-5 melanoma is 95.9%; with UACC-62 melanoma, 89.8%; in the assay with SK-MEL-28 melanoma, 119%.
Turning to `Cc1csc(Nc2nc(-c3ccc(Cl)cc3)nc(C(Cl)(Cl)Cl)n2)n1`, the growth is 84.1% in the assay with HCT-15 colon; 63.1% in the assay on HT29 colon; 89.4% in the assay on SNB-75 CNS; 72.9% in the assay with SNB-19 CNS; 72.8% in the assay with U251 CNS; 74.1% in the assay on PC-3 prostate. Further, the growth in the assay on SK-MEL-5 melanoma is 93.1%; in the assay on UACC-62 melanoma it was 83.2%; in the assay on SK-MEL-28 melanoma, 92%.
In the case of `CC(=O)N1N=C(c2ccc(C)cc2)CC1c1ccc(Oc2ccc(Br)cc2)cc1` (stereo unspecified), the growth in the assay with HCT-15 colon is 80.4%; with HT29 colon, 79%; with SNB-75 CNS it was 73.7%; in the assay with SNB-19 CNS, 84.9%; in the assay on U251 CNS, 75.3%; in the assay on PC-3 prostate, 87%. In addition, the growth with SK-MEL-5 melanoma is 91.7%; in the assay with UACC-62 melanoma, 64.4%; with SK-MEL-28 melanoma, 105%.
`Cc1cc2nc3c4cc(O)ccc4n(CCN(C)C)c3nc2cc1C`: the growth was -29.3% (active) in the assay with HCT-15 colon; 1.97% (active) in the assay with HT29 colon; -5.77% (active) with SNB-75 CNS; 2.18% (active) in the assay on SNB-19 CNS; 3.44% (active) in the assay with U251 CNS; 6.53% (active) in the assay with PC-3 prostate. The growth is -27.4% (active) in the assay with SK-MEL-5 melanoma, -49.5% (active) with UACC-62 melanoma and -8.23% (active) in the assay on SK-MEL-28 melanoma.
`COc1cccc2c1C(=O)c1c(O)c3c(c(O)c1C2=O)C[C@@](O)(C(=O)CO)C[C@@H]3OC1C[C@H](N)[C@H](O)[C@H](C)O1` (stereo partly specified): the growth was 18.4% in the assay with HCT-15 colon; -13.1% (active) in the assay with HT29 colon; -76.1% (active) with SNB-75 CNS; 8.7% (active) in the assay with SNB-19 CNS; 2.94% (active) with U251 CNS; -2.52% (active) in the assay on PC-3 prostate. The results for the growth in the assay with SK-MEL-5 melanoma, with UACC-62 melanoma and in the assay with SK-MEL-28 melanoma were -86.4% (active), -59% (active) and -30% (active), respectively.
For `COc1ccccc1-n1cnc(N)c1C(=O)c1cc(OC)c(OC)c(OC)c1`, the growth with HCT-15 colon is 35.5%; with HT29 colon, 11.7%; with SNB-75 CNS, 8.36% (active); in the assay with SNB-19 CNS, 55.1%; with U251 CNS it was 36.8%; in the assay with PC-3 prostate, 50.2%. Besides, the growth in the assay with SK-MEL-5 melanoma is 28.5%; in the assay on UACC-62 melanoma, 29.1%; in the assay on SK-MEL-28 melanoma it was 51.5%.
For `CC(C)/C=C/CC[C@](C)(O)[C@H]1CC[C@]2(C)[C@@H]1CC[C@@H]1[C@@]3(C)C/C(=C/c4cccc(C(F)(F)F)c4)C(=O)C(C)(C)[C@@H]3CC[C@]12C`, the growth with HCT-15 colon was 90.6%; in the assay on HT29 colon, 97.3%; with SNB-75 CNS, 62.8%; in the assay with SNB-19 CNS, 92.2%; in the assay on U251 CNS, 92.6%; in the assay with PC-3 prostate it was 79.5%. Besides, the values for the growth with SK-MEL-5 melanoma, in the assay on UACC-62 melanoma and in the assay on SK-MEL-28 melanoma were 97.6%, 81.8% and 105%, respectively.
For `O=C(N/N=C\c1c(O)ccc2ccccc12)C1CC1`, the growth in the assay with HCT-15 colon was 28.4%; with HT29 colon, 69.6%; in the assay with SNB-75 CNS it was 53.8%; with SNB-19 CNS, 54.9%; in the assay with U251 CNS, 35.6%; in the assay with PC-3 prostate, 45.8%. Further, the results for the growth with SK-MEL-5 melanoma, in the assay with UACC-62 melanoma and with SK-MEL-28 melanoma were 53.1%, 25.2% and 69.7%, respectively.
On to `CC(=O)NC1=C(C#N)C(c2ccccc2Cl)c2c(ccc3ccccc23)O1` (stereo unspecified), for which the growth in the assay on HCT-15 colon was 32%; in the assay on HT29 colon, 51.6%; in the assay with SNB-75 CNS it was 30.1%; in the assay on SNB-19 CNS, 58.1%; in the assay on U251 CNS it was 69.3%; with PC-3 prostate, 60.6%. For the same molecule, the figures for the growth in the assay on SK-MEL-5 melanoma, in the assay on UACC-62 melanoma and in the assay with SK-MEL-28 melanoma were 56.7%, 36.6% and 66.4%, respectively.
